{"source": "PubChem BioAssay AID1813", "about": "(Broad Institute, 2009)", "note": "In all, about 300,000 compounds went through this assay and about 2,500 (0.83%) were called active. This excerpt belongs to a sample that is enriched for actives. Values without a mark were called inactive. Rule as the data show it: active = inhibition above about 60%; inconclusive = no clear call, values can overlap the other calls; inactive = below that.", "data": [{"assay": "5' untranslated region of α-synuclein, MLPCN primary screen (AID 1813);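 also: H4 neuroglioblastoma cells stably carrying SNCA 5'UTR luciferase fusion; 0% = DMSO wells and 100% = positive control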", "conditions": "alpha-synuclein 5'UTR reporter, inhibitor activity; hits give high values; tested at 7.5 µM", "values": [{"compound": "CCOc1ccccc1NC(=O)Cc1cccs1", "inhibition": "19.4%"}, {"compound": "Cc1ccc(/C=C2\\CCn3c2nc2cc(C(=O)O)ccc2c3=O)c(C)c1", "inhibition": "-20%"}, {"compound": "Cc1n[nH]c(=O)c2c(NC(=O)CSc3ccccc3F)oc(C)c12", "inhibition": "-9.19%"}, {"compound": "Clc1ccc(-c2cc(-c3ccccn3)on2)c(Cl)c1", "inhibition": "108% (active)"}, {"compound": "CN1C(=O)/C(=C/c2ccc(C(=O)NC3CCCC3)cc2)Oc2ccccc21", "inhibition": "-48%"}, {"compound": "COc1c(C)c2c(c(O)c1C/C=C(\\C)CCC(=O)O)C(=O)OC2", "inhibition": "76.6% (active)"}, {"compound": "COc1ccccc1N1CCN(C(=O)c2cc(=O)c3cc(C)ccc3o2)CC1", "inhibition": "-36.8%"}, {"compound": "Cc1cc(N/N=C\\c2ccc(Br)cc2)nc(-n2nc(C)cc2C)n1", "inhibition": "25%"}, {"compound": "O=C(C[n+]1ccc2c(c1)nnn2-c1ccccc1)c1ccc(Cl)cc1", "inhibition": "9.87%"}, {"compound": "Cc1cccc(N2CCN(S(=O)(=O)c3ccc4[nH]c(=O)c(=O)[nH]c4c3)CC2C)c1", "note": "(stereo not given)", "inhibition": "3.92%"}, {"compound": "O=C(CN1C(=O)c2ccccc2S1(=O)=O)NC1CCCCC1", "inhibition": "6.72%"}, {"compound": "Cc1cn(C2C=CC(CO)O2)c(=O)[nH]c1=O", "note": "(stereo not given)", "inhibition": "-0.0254%"}, {"compound": "CC(=O)Nc1nonc1-c1nc2ccccc2n1Cc1ccccn1", "inhibition": "19%"}, {"compound": "COC(=O)Cc1[nH]n(-c2nc3ccccc3s2)c(=O)c1C(C)=Nc1ccc(OC)cc1", "inhibition": "68.9% (active)"}, {"compound": "COc1ccc(NS(=O)(=O)c2cc3c(cc2C)N(C(C)=O)CCO3)cc1", "inhibition": "11.8%"}, {"compound": "O=C1[C@H]2[C@@H](c3ccc(F)cc3)N3C(=O)N(c4ccc(C(F)(F)F)cc4)C(=O)[C@@]3(Cc3ccccc3)[C@H]2C(=O)N1C1CCCCC1", "inhibition": "-4.59%"}, {"compound": "CCC(=O)Nc1nc2ccccc2n1Cc1ccccc1C", "inhibition": "65.5% (active)"}, {"compound": "COc1ccc(S(=O)(=O)N(C)CC(=O)NCCCN2CCOCC2)cc1Cl", "inhibition": "6.18%"}, {"compound": "Nc1nonc1-n1nnc(C(=O)N/N=C/c2c[nH]c3ccccc23)c1-c1ccccc1", "inhibition": "1.28%"}, {"compound": "COC(=O)c1sccc1NC(=O)COc1ccc(Cl)cc1", "inhibition": "-35.3%"}, {"compound": "O=C1CCC([N+](=O)[O-])C(c2ccccc2Br)N1", "note": "(stereo not given)", "inhibition": "0.315%"}, {"compound": "O=C(C1CC1)N1N=C(c2ccc(Br)cc2)CC1(O)C(F)(F)F", "note": "(stereo not given)", "inhibition": "-12.3%"}, {"compound": "COc1ccccc1C(=O)NNC(=O)CCN1C(=O)/C(=C\\c2ccccc2)SC1=S", "inhibition": "8.03%"}, {"compound": "CN(C)c1nc(N)nc(CSc2nnnn2-c2cccc3ccccc23)n1", "inhibition": "68.9% (active)"}, {"compound": "CC(C)C(=O)N1CCN(c2nc(-c3ccccc3)c3c(c2C#N)CC(C)(C)OC3)CC1", "inhibition": "-10.5%"}]}]}
